RORg inh – qHTS for inhibitors of ROR gamma transcriptional activity; Nuclear receptor ROR-gamma (Mus musculus), P51450; Drosophila S2 Gal4-RORgamma UAS-luciferase reporter, 20 h; Potency, µM (top dose mostly 53.6 µM), most hits filed as inhibitors; 310,000 compounds, 5.4% hits; note: nearly all actives have a fitted effect of over 60% in size
Target sequence (P51450 whole entry, looked up, the tested form may be a part): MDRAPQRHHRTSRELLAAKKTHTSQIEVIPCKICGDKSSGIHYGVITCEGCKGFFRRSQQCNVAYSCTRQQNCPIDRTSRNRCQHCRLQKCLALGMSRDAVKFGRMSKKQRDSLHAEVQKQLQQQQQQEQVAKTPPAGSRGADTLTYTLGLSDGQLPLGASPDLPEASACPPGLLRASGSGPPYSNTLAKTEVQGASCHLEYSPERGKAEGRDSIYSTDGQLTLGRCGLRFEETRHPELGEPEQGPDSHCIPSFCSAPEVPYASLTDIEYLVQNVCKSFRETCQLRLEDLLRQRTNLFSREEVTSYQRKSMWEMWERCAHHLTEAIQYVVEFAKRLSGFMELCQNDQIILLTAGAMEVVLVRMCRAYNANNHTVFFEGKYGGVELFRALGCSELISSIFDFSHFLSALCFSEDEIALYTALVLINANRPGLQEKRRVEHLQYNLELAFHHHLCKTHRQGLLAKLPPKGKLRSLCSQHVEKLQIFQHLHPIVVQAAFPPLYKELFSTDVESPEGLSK
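Drosophila S2 cells stably expressing Gal4-DBD/mouse RORγ fusion under metallothionein promoter plus UAS-luciferase; compound 1 h, then 700 uM CuSO4 induction for 20 h at ambient temperature; inhibition read as reduced luminescence.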
S2 tox – Viability Counterscreen for Primary qHTS for Inhibitors of ATXN expression; S2 cells (HEK-293 line with an ATXN2-luciferase reporter) viability, CellTiter-Fluor protease fluorescence, 24 h; Potency, µM (highest dose often 56.7 µM), hits mostly cytotoxic; 400,000 compounds, 0.49% hits; note: nearly all actives have a fitted effect of over 40% in size
Gal4-VP16 FLuc – VP16 counterscreen qHTS for inhibitors of ROR gamma transcriptional activity. Drosophila S2 Gal4-VP16 UAS-luciferase, luminescence, 20 h. Potency, µM (titrated, usually from 53.6 µM), usual class: inhibitors. 310,000 compounds, 3.5% hits;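 note: Gal4-VP16 expression switched on by copper sulfate through the metallothionein promoter; nearly all actives have a fitted effect of over 50% in size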
HepG2 tox – qHTS for Inhibitors of TGF-b: Cytotox Counterscreen | AID 588856, 2011 | Potency, µM (highest dose often 46.1 µM), usual class: cytotoxic | HepG2 CAGA-GFP viability, ATP luminescence, 18 h | 410,000 compounds, 0.76% hits
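CellTiter-Glo luminescence gave cytotoxicity after 18 hours at 37 degrees C. The cells were HepG2 CAGA-GFP in 1% FBS DMEM, stimulated with 500 pg/mL TGF-beta after compound addition. %Activity was normalised to no-cell wells (complete cell-killing) and DMSO (no toxicity), and curves were fitted and classified.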
ATXN2 expr inh – Primary qHTS for Inhibitors of ATXN expression. AID 1745845, 2022. 360,000 compounds, 0.72% hits. Potency, µM (series often up to 57 µM), most hits filed as inhibitors. HEK-293 ATXN2-luciferase reporter, luminescence, 24 h; note: nearly all actives have a fitted effect of over 55% in size
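qHTS (up to 57 uM final) was run with 24 h compound exposure of reporter cells at 37 °C. Each well was multiplexed: SteadyGlo luminescence measured ATXN2-luciferase expression after a fluorogenic Gly-Phe-AFC viability readout (25 uM final).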
TGFb inhibitor – qHTS for Inhibitors of TGF-b | HepG2 CAGA-GFP TGF-b/SMAD3 reporter, GFP fluorescence, 18 h; TGF-beta stimulated, 500 pg/mL final | Potency, µM (doses to about 46.1 µM), hits mostly inhibitors | 410,000 compounds, 1.2% hits; note: nearly all actives have a fitted effect of over 65% in size
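Inhibition was scored as loss of TGF-beta-induced (500 pg/mL final, 18 hours, 37 degrees C) GFP in HEPG2 cells carrying a CAGA-GFP reporter, in DMEM with 1% FBS. Well GFP was summed per cell; Activity was normalised to unstimulated and stimulated DMSO wells, then concentration-response fitting.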
Of the large screens only hits and unclear results are named; the others gave an inactive call; ! = not confirmed by another sample. Shown are actives, neighbours in structure and some others; about 6.3% of the full set was active somewhere. Calls come from the whole dose curve; as a rule, active = well fitted curve in the direction sought with a large enough effect; inconclusive = small, poorly fitted or top-dose-only effect, or another doubt; inactive = no such curve, though single readings can be large; an effect the other way counts as inactive or inconclusive.

O=C(Nc1ccc2nc([C@H]3C[C@H](O)[C@@H](CO)O3)[nH]c2c1)NC(c1ccccc1)c1ccccc1	none (no result: RORg inh, Gal4-VP16 FLuc)
COc1ccc(SC[C@H](C)CN2CC[C@H](C(C)(C)C)CCC2=O)cc1	S2 tox inconclusive, HepG2 tox 20µM!, ATXN2 expr inh inconclusive, TGFb inhibitor inconclusive (no result: RORg inh, Gal4-VP16 FLuc)
COc1ccc(-c2nnc(NC(=O)Cc3ccccc3)o2)cc1	RORg inh 1.6µM, Gal4-VP16 FLuc 2.8µM (no result: ATXN2 expr inh)
CC(C)(C)n1ncc2c(=O)n(Cc3ccccc3C#N)cnc21	none (no result: RORg inh, S2 tox, Gal4-VP16 FLuc, ATXN2 expr inh)
Cc1csc(NC(=O)c2ccc(OCC3CCCO3)cc2)n1 (centres undefined)	RORg inh 3.55µM, S2 tox inconclusive, Gal4-VP16 FLuc inconclusive, ATXN2 expr inh inconclusive
C=CCn1c(CCC(O)COCCCCC)n[nH]c1=S (centres undefined)	RORg inh inconclusive
C=CCSc1nc2ccccc2n1C(=O)/C=C/c1cc(OC)c(OC)c(OC)c1	RORg inh 3.55µM, S2 tox 3.55µM, Gal4-VP16 FLuc 5.01µM, HepG2 tox 11.2µM, ATXN2 expr inh 10µM, TGFb inhibitor inconclusive
O=C(Nc1nc(-c2cccs2)cs1)c1ccc([N+](=O)[O-])o1	S2 tox inconclusive, HepG2 tox 11.2µM, TGFb inhibitor inconclusive (no result: RORg inh, Gal4-VP16 FLuc)
C#CCn1c(=NC(=O)c2ccc(S(=O)(=O)N3CCc4ccccc4C3)cc2)sc2cc(S(N)(=O)=O)ccc21	RORg inh 11µM, S2 tox 18µM, Gal4-VP16 FLuc 10µM, HepG2 tox 2.8µM, ATXN2 expr inh inconclusive
CCN(CC)c1ccc(NC(=S)NC(=O)Cc2ccccc2)cc1	RORg inh 2.5µM, Gal4-VP16 FLuc 2.5µM
COc1ccc(N2CCN(C(=O)CSc3nc(-c4ccc(C(C)C)cc4)no3)CC2)cc1	none (no result: RORg inh, Gal4-VP16 FLuc)
CCCCn1cnc2c(=O)[nH]c(N)nc21	none (no result: RORg inh, S2 tox, Gal4-VP16 FLuc, ATXN2 expr inh)
CN(C)c1ccc(/C=N\NC(=O)c2csnn2)cc1	RORg inh inconclusive, Gal4-VP16 FLuc 17.8µM
O=C(NCc1ccccc1)[C@]1(C(F)(F)F)C[C@H](CCc2ccccc2)CCCO1	TGFb inhibitor inconclusive
Cc1ccc(Cc2c(C3CCCCC3)nc3ccc(C)cn23)cc1	S2 tox 12.6µM, ATXN2 expr inh 15.8µM, TGFb inhibitor inconclusive (no result: RORg inh, Gal4-VP16 FLuc)
CCOc1ccc(-n2c(=O)c3c(C)c(C)sc3n(CC(=O)Nc3ccc(CC)cc3)c2=O)cc1	none (no result: RORg inh, Gal4-VP16 FLuc)
Cc1[nH]nc2c1C(c1ccc(F)cc1)C(C#N)=C(N)O2 (centres undefined)	none
CCOc1ccc(C(=O)Nc2nc(C)c(C(=O)OC)s2)cc1	RORg inh inconclusive, S2 tox inconclusive
Cc1ccc(-c2ccc(/C=C(\C#N)C(N)=S)n2C)cc1	RORg inh 2.2µM, Gal4-VP16 FLuc inconclusive
C=CCSc1nc2ccccc2n1C(=O)/C=C/c1ccc(OC)c(OC)c1	RORg inh 5.01µM, S2 tox 10µM, Gal4-VP16 FLuc 11.2µM, ATXN2 expr inh 14.1µM
COc1ccc(C(=O)Nn2c(SCC(=O)c3ccc(Cl)cc3)nc3ccccc3c2=O)cc1	RORg inh 11µM, Gal4-VP16 FLuc inconclusive, ATXN2 expr inh inconclusive
Cn1c(=O)c2c(nc(Sc3ncccn3)n2Cc2ccc(Cl)cc2)n(C)c1=O	Gal4-VP16 FLuc 15.8µM
CC1(C(=O)Nc2ccc3c(c2)OCO3)CCN1C(=O)CC1CC1 (centres undefined)	none (no result: RORg inh, Gal4-VP16 FLuc)
CN(Cc1ccccc1)C(=S)NC(=O)c1cccs1	RORg inh 0.32µM, Gal4-VP16 FLuc 0.25µM
O=C1C2=C(Nc3ccccc3SC2c2ccc(C(F)(F)F)cc2)c2ccccc21 (centres undefined)	ATXN2 expr inh inconclusive, TGFb inhibitor 11µM (no result: RORg inh, S2 tox, Gal4-VP16 FLuc)
O=C(Nc1nnc(-c2ccc(Cl)cc2)o1)c1ccc(N2C(=O)CCC2=O)cc1	RORg inh 1.1µM, Gal4-VP16 FLuc 2.8µM
COc1cccc(/C=N/NC(=O)c2cccs2)c1	none
O=C(N/N=C/c1ccccc1O)C(=O)N1CCCCCC1	RORg inh 12.6µM, Gal4-VP16 FLuc 12.6µM
CC(=O)c1ccc(NC(=S)NC(=O)Cc2ccc(Cl)cc2)cc1	RORg inh inconclusive
